According to PubChem BioAssay (Tox21):
“And” between values parts separate entries of the source, which are not always exact repeats. Equal values may be shown once. Records with an inconclusive call do not appear. Where a structure was tested more than once in an assay, its records may differ in their call. The source made the active and inactive calls. Unless noted, calls follow the shape of the dose curve; as a rule, active = well fitted curve in the direction sought with a large enough effect in the repeat runs; inconclusive = weak or mixed curves; inactive = no such curve, though single readings can be large; an effect the other way counts as inactive or inconclusive.

Assays:
[1] = target: Retinoic acid receptor RXR-alpha (Homo sapiens) (UniProt P19793); assay: qHTS assay to identify small molecule agonists of the RXR signaling pathway (AID 1159527; calls by dose curve; also: nearly all actives have a fitted effect of over 35% in size; also: potency is read from the fitted curve at half-maximal effect)
In short: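 qHTS of the Tox21 10K library in GeneBLAzer RXR-alpha HEK 293T cells carrying a beta-lactamase reporter […]; 16 hr treatment, 9-cis retinoic acid as agonist control, FRET read-out.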

[2] = qHTS assay to identify small molecule agonists of the RXR signaling pathway - cell viability counter screen (AID 1159529); also: nearly all actives have a fitted effect of over 50% in size; also: potency is read from the fitted curve at half-maximal effect
In short: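 Cell viability is measured by CellTiter-Glo luminescence, 30 min at room temperature, in wells already read for beta-lactamase. Engineered HEK 293T cells (RXR-alpha-UAS-bla) are dosed 16 hr at 37 C. Tetraoctyl ammonium bromide serves as positive control.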

[3] = qHTS assay to identify small molecule antagonists of the retinoid acid receptor (RAR) signaling pathway - cell viability counter screen (AID 1159551); also: nearly all actives have a fitted effect of over 35% in size
In short: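 Luminescent ATP quantitation (CellTiter-Glo) gave cell viability in C3RL4 cells exposed to test chemicals for 6 h at 37 C alongside 1 uM final retinol.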

[4] = qHTS assay to identify small molecule antagonists of the retinoic acid receptor (RAR) signaling pathway (AID 1159552; also: nearly all actives have a fitted effect of over 50% in size)
In short: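 Quantitative HTS in C3RL4 RARE-luciferase reporter cells. Compounds were added with 1 uM (final) retinol; luminescence was read after 6 hr.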

[5] = qHTS assay to identify small molecule agonists of the retinoic acid receptor (RAR) signaling pathway (AID 1159553)
In short: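 Luminescence from a RARE-driven luciferase reporter in C3RL4 cells served as the read-out, measured after 30 min with detection reagent at room temperature. Compounds in DMSO were applied for 6 hr at 37 C following overnight seeding.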

[6] = qHTS assay to identify small molecule antagonists of the estrogen related receptor (ERR) signaling pathway from Tox21 library - cell viability counter screen (AID 1224834); also: nearly all actives have a fitted effect of over 30% in size
In short: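 Fluorescence from CellTiter-Fluor gives the viability read-out, taken 30 min after reagent addition. Before that, ERR cells seeded 6 h earlier were incubated with compounds for 17.5 h at 37 C.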

[7] = target: Luciferin 4-monooxygenase (Photinus pyralis) (UniProt P08659); assay: qHTS assay to identify small molecule inhibitors of firefly luciferase (AID 1224835); also: nearly all actives have a fitted effect of over 25% in size; also: potency is read from the fitted curve at half-maximal effect
In short: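 Inhibition of purified Photinus luciferase is measured by luminescence. Substrate levels (D-luciferin, ATP) sit at their KM values. Each compound is tested in a concentration series.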

[8] = qHTS assay to identify small molecule agonists of the constitutive androstane receptor (CAR) signaling pathway - cell viability counter screen (AID 1224836); also: series mostly up to about 92 µM; nearly all actives have a fitted effect of over 45% in size
In short: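 Counter screen multiplexed with the CAR reporter readout: HepG2 cells co-transfected with hCAR and the CYP2B6-2.2kb construct receive a 15-concentration compound series and 0.75 uM PK11195 (final), then CellTiter-Fluor fluorescence is read after 23 h.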

[9] = qHTS assay to identify small molecule antagonists of the constitutive androstane receptor (CAR) signaling pathway - cell viability counter screen (AID 1224837); also: series mostly up to about 92 µM; nearly all actives have a fitted effect of over 45% in size
In short: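 HepG2-CYP2B6-hCAR cells, 2500/well, 4 hr pre-incubation; compound titration, 15 conc.; CITCO 50 nM final; 23 hr, 37 C/5% CO2; CellTiter-Fluor, fluorescence intensity.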

[10] = qHTS assay to identify small molecule antagonists of the estrogen related receptor signaling pathway with the pleiotropic PPARgamma coactivator (PGC) from Tox21 10K library - cell viability counter screen (AID 1224840; active = well fitted cell-killing curve with a large enough effect in the repeat runs, not every such curve was filed as active; also: nearly all actives have a fitted effect of over 40% in size)
In short: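 PGC/ERR cells, 2,000/well; 6 h pre-incubation 37 C/5% CO2; cpd in DMSO via pin tool; 17.5 h 37 C; CellTiter-Fluor, 30 min; fluorescence.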

[11] = qHTS assay to identify small molecule agonists of the hypoxia (HIF-1) signaling pathway - cell viability counter screen (AID 1224844; calls by dose curve; also: nearly all actives have a fitted effect of over 50% in size)
In short: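 ME-180 HRE-bla cells, 2,000/well, 0.5% dialyzed FBS; 5 hr settle, 17 hr compound at 37C/5% CO2; CCF4-AM reporter read first, then CellTiter-Glo luminescence after 30 min RT.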

[12] = qHTS assay to identify small molecule agonists of H2AX (AID 1224845; active = well fitted activation curve with a large enough effect in the signal ratio in the repeat runs, not every such curve was filed as active; the % refers to the signal ratio)
In short: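 Phospho-H2AX Ser139 measured by HTRF (ex 320 nm; em 665 and 620 nm) after 24 hr antibody incubation. Compounds, 15 concentrations, 0.76% DMSO, were applied to CHO-K1 cells for 3hr at 37C before lysis.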

[13] = qHTS assay to identify small molecule agonists of the hypoxia (HIF-1) signaling pathway (AID 1224846; active = well fitted activation curve with a large enough effect in the signal ratio in the repeat runs, not every such curve was filed as active; the % refers to the signal ratio)
In short: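 Cell line: CellSensor HRE-bla ME-180; 2,000 cells/well; 0.5% dialyzed FBS; 5 h preincubation; DMSO compound pin transfer; 17 h, 37C, 5% CO2; CCF4-AM added; bla FRET signal scored for activation.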

[14] = qHTS assay to identify small molecule agonists of H2AX - cell viability counter screen (AID 1224847; calls by dose curve; also: top concentration of the series differs between compounds; nearly all actives have a fitted effect of over 30% in size)
In short: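 We seed wild-type CHO-K1 cells overnight, treat them for 3 hr at 37C with compounds in 15-concentration series, and quantify remaining viability by CellTiter-Glo luminescence.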

[15] = target: Thyrotropin receptor (Homo sapiens) (UniProt P16473); assay: qHTS assay to identify small molecule agonists of the thyroid stimulating hormone receptor (TSHR) signaling pathway (AID 1224843; calls by dose curve; also: nearly all actives have a fitted effect of over 45% in size; also: potency is read from the fitted curve at half-maximal effect)
In short: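 HEK293 cells stably bearing the thyrotropin receptor were plated at 800 cells/well and challenged with compound (30 min, RT). Accumulated cAMP was quantified via cAMP-d2 competing for cryptate-tagged antibody.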

[16] = qHTS assay to identify small molecule antagonists of the estrogen related receptor (ERR) signaling pathway - cell viability counter screen (AID 1224818);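 also: series mostly up to about 46 µM; viability measured after 17.5 h of compound exposure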
In short: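 Multiplexed counter screen to separate cytotoxic compounds from true ERR modulators. ERR cells received DMSO-dissolved compounds after a 6 h pre-incubation, were exposed 17.5 h at 37 C, then assayed with CellTiter-Fluor fluorescence.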

[17] = qHTS assay to identify small molecule antagonists of the estrogen related receptor signaling pathway with the pleiotropic PPARgamma coactivator (PGC) cell viability counter screen (AID 1224822; also: series mostly up to about 46 µM)
In short: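 Cells: PGC/ERR, 2,000/well, 1536-well format. Pre-incubation 6 h, 37 C/5% CO2. Compound exposure 17.5 h, 37 C. Detection: CellTiter-Fluor, 30 min, fluorescence.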

[18] = target: Nuclear receptor subfamily 1 group I member 3 (Homo sapiens) (UniProt Q14994); assay: qHTS assay to identify small molecule antagonists of the constitutive androstane receptor (CAR) signaling pathway (AID 1224838);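 also: HepG2 cells stably expressing hCAR with CYP2B6 luciferase reporter stimulated by CITCO; nearly all actives have a fitted effect of over 40% in size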
In short: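 HepG2-CYP2B6-hCAR cells; 4 h pre-incubation; cpd (15 conc) + CITCO 50 nM final; 24 h, 37 C/5% CO2; ONE-Glo, luminescence.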

[19] = target: Nuclear receptor subfamily 1 group I member 3 (Homo sapiens) (UniProt Q14994); assay: qHTS assay to identify small molecule agonists of the constitutive androstane receptor (CAR) signaling pathway (AID 1224839); also: series mostly up to about 92 µM; nearly all actives have a fitted effect of over 15% in size
In short: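 A 15-concentration quantitative screen uses HepG2 cells co-transfected stably with human CAR and CYP2B6-2.2kb reporter. Treatment lasts 24 h with 0.75 uM PK11195 final present; ONE-Glo luminescence is the signal.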

[20] = qHTS assay to identify small molecule antagonists of the estrogen related receptor signaling pathway with the pleiotropic PPARgamma coactivator (PGC) from Tox21 10K library (AID 1224841; call rule not given here; also: series mostly up to about 92 µM; actives are mostly falling curves and most rising ones were filed inactive; nearly all actives have a fitted effect of over 50% in size)
In short: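 PGC/ERR cell line, 2,000 cells/well; 6 h pre-incubation 37 C/5% CO2; compounds (DMSO) pinned in; 18 h, 37 C; One-Glo, 30 min RT; luminescence.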

Measured: Potency

Sequence of Nuclear receptor subfamily 1 group I member 3 (Homo sapiens) (Q14994 whole entry, looked up): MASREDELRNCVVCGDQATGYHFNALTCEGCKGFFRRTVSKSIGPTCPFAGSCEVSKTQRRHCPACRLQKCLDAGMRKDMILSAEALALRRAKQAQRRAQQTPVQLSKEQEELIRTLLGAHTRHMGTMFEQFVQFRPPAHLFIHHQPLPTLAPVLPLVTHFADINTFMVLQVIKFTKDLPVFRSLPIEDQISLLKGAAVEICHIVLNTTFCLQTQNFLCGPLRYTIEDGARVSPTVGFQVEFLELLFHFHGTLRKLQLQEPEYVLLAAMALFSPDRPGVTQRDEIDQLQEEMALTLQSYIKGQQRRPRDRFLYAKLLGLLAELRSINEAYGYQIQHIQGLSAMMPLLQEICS
Sequence of Luciferin 4-monooxygenase (Photinus pyralis) (P08659 whole entry, looked up): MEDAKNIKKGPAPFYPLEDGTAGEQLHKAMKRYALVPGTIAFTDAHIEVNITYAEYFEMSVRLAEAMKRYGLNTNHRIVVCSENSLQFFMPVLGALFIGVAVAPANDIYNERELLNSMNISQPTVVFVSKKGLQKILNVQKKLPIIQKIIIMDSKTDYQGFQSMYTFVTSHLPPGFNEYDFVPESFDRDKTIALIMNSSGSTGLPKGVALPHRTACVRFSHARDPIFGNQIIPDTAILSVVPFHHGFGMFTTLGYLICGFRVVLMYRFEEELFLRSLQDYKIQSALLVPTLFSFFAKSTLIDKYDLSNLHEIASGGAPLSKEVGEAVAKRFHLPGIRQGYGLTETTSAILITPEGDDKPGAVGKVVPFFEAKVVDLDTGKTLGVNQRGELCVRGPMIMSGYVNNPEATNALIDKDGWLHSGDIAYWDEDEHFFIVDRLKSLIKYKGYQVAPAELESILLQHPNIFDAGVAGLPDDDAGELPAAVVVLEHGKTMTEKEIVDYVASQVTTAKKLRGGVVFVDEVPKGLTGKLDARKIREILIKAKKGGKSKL
Sequence of Thyrotropin receptor (Homo sapiens) (P16473 whole entry, looked up): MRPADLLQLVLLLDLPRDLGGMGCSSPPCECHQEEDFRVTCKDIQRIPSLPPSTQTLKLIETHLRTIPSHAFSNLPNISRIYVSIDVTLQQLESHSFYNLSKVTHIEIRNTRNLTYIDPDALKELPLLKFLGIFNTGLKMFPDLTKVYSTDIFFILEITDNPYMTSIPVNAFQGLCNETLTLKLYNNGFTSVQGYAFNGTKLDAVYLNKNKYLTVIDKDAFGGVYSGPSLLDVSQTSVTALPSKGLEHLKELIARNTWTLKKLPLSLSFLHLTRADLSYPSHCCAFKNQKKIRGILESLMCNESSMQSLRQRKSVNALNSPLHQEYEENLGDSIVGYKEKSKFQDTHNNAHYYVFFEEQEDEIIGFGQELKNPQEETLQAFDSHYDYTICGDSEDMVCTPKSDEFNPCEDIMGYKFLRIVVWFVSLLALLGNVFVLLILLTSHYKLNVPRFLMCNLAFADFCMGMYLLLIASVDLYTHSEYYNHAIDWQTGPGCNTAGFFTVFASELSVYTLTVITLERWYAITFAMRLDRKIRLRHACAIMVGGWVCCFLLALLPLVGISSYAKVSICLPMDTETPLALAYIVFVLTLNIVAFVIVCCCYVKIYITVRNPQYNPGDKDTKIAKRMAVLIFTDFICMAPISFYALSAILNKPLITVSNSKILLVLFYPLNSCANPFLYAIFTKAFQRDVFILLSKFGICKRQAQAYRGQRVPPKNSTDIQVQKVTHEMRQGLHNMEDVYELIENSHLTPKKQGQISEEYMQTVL
Sequence of Retinoic acid receptor RXR-alpha (Homo sapiens) (P19793 whole entry, looked up): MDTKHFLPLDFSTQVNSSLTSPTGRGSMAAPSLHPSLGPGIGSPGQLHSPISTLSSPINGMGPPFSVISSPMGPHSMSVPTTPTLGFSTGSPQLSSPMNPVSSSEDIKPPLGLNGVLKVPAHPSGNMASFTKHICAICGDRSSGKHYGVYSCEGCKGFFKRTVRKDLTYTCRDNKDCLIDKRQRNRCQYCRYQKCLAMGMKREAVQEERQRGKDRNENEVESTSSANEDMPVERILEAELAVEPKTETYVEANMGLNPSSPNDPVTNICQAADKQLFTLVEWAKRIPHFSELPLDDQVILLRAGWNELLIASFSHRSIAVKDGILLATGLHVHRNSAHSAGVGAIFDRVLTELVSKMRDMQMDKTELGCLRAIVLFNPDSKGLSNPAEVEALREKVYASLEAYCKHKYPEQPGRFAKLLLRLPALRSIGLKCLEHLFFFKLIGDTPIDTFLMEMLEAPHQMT

O=C(O)[C@H](O)[C@@H](O)[C@H](O)[C@H](O)CO
not listed: [15] | [16] | [17] | [18] | [19] | [20]
inactive: all other assays above

CC(=O)CC(=O)Nc1ccccc1
19.3 µM (active) and inactive: [15]
not listed: [11] | [16] | [17] | [18] | [19] | [20]
inactive: all other assays above

C#CCN(C)Cc1ccccc1
not listed: [9] | [11] | [13] | [19] | [20]
inactive: all other assays above

CCCCCCOCCO
not listed: [15] | [16] | [17] | [19] | [20]
inactive: all other assays above

O=c1[nH]c(=O)n([C@H]2CCCO2)cc1F
17.4 µM (active) and inactive: [1]
not listed: [16] | [17] | [20]
inactive: all other assays above

Cc1ccc(S(N)(=O)=O)cc1
not listed: [11] | [16] | [17] | [18] | [19] | [20]
inactive: all other assays above

O=S1(=O)CC=CC1
not listed: [11] | [13] | [16] | [17] | [18] | [19] | [20]
inactive: all other assays above

C=CCNC(N)=S
38 µM (active) and inactive: [2]
not listed: [16] | [17] | [19] | [20]
inactive: all other assays above

CCOC(=O)NNc1nncc2ccccc12
not listed: [11] | [13] | [16] | [17] | [19] | [20]
inactive: all other assays above

O=C(O)c1ccccc1C(c1ccc(O)cc1)c1ccc(O)cc1
not listed: [16] | [17]
inactive: all other assays above

O=C(CC(C(=O)OC1CCCCC1)S(=O)(=O)O)OC1CCCCC1 (centres undefined)
not listed: [9] | [11] | [16] | [17]
inactive: all other assays above

O=C1CCC(N2C(=O)c3ccccc3C2=O)C(=O)N1 (centres undefined)
not listed: [13] | [20]
inactive: all other assays above

CC(=O)Nc1ccccc1
not listed: [9] | [16] | [17] | [20]
inactive: all other assays above

O=C(Oc1ccccc1)c1ccccc1
inactive and 71 µM (active): [7]
not listed: [13] | [16] | [17] | [19]
inactive: all other assays above

c1ccc2scnc2c1
not listed: [13] | [16] | [17] | [18] | [19] | [20]
inactive: all other assays above

C/C=C1/CC2C=CC1C2 (centres undefined)
not listed: [11] | [15] | [16] | [17] | [19] | [20]
inactive: all other assays above
